In PubChem BioAssay AID977606 (Broad Institute, 2014):
Out of some 1,500 compounds screened, about 430 (29%) were called active. How the calls were made is not given here. Not all results are given here. Measured potencies and affinities stand elsewhere.

Assay: insulin secretion activators without glucose, dose response, counter-screen for glucose-dependent insulin secretion activators, cell-based, INS-1E, Gaussia luciferase, luminescence, cherry-pick (AID 977606)
Details: INS-1E Gaussia luciferase insulin secretion, no glucose, 100% = twice neutral-control luminescence; series mostly up to 35 µM

Compound	outcome
c1ccc(-c2nnc3ccc(N4CCC5(CC4)OCCO5)nn23)cc1	inactive
O=C(O)c1ccc(-n2nnnc2SCc2ccccc2Br)cc1	inactive
CCC1OC(C2CC2)CC2=C1C(=O)OC(C)(C)O2 (configuration not stated)	inactive
c1ccc(CCN2CCN=C2Nc2ccccc2)cc1	inactive
O=C(NC1CCCCC1)C(c1ccc(F)cc1)N(Cc1ccccc1)C(=O)CN1C(=O)c2ccccc2S1(=O)=O (configuration not stated)	inactive
COc1cc(C(=O)O)ccc1OCc1ccccc1	inactive
COc1ccc(/C=N/NS(=O)(=O)c2ccccc2)cc1OC	inactive
O=C(O)c1ccc(-n2nnnc2SCc2cccc(Br)c2)cc1	inactive
CCCCNc1cc(Cl)nc(N)n1	inactive
O=C(N/N=C/c1ccncc1)c1cc(-c2ccc(Br)s2)[nH]n1	inactive
CC1=CC(c2ccccc2)n2nc(NC(=O)CCC(=O)O)nc2N1 (configuration not stated)	inactive
CC(=O)NCCNC(=O)CNC(=O)c1ccc(Cl)cc1	inactive
C=CCn1cnc2scc(-c3ccc(OC)cc3)c2c1=O	inactive
COc1cc2c(cc1OC)/C(=C/C(=O)c1ccc(NC(C)=O)cc1)NCC2	inactive
COC(=O)c1sc2ccccc2c1NC(=O)c1cccs1	inactive
O=C(Nc1nonc1NC(=O)c1cccs1)c1cccs1	inactive
CCOc1ncccc1C(=O)Nc1ccc(S(=O)(=O)Nc2nccs2)cc1	inactive
O=C(O)c1cccc(N/N=C/c2sc(N3CCOCC3)nc2-c2ccccc2)c1	inactive
Cc1ccc(NC(=O)CC2S/C(=N/N=C/c3c[nH]c4ccccc34)NC2=O)cc1 (configuration not stated)	inactive
Cc1ccc(CC2S/C(=N/c3ccccn3)NC2=O)cc1 (configuration not stated)	inactive
CCc1ccc2c(c1)cc(CN(Cc1ccco1)C(C)=O)c1nnnn12	inactive
N#CCc1nn2c(-c3ccccc3)ccnc2c1C#N	inactive
O=C(OCc1c(-c2ccccc2)ncc2ccccc12)c1cccs1	inactive
O=C(NCc1ccco1)c1ccc2c(=O)n(CCC3=CCCCC3)c(=O)[nH]c2c1	inactive
Cc1c(CC(=O)O)c(=O)oc2c(C)c(OCc3ccccc3Br)ccc12	inactive
N#Cc1c(N)n(C2CCCCC2)c2nc3ccccc3nc12	inactive

Compound	outcome
COc1ccc(-n2c(O)cnc2Nc2nc(C)cc(C)n2)cc1OC	inactive
CCn1ccc(C(=O)Nc2ccccc2SC)n1	inactive
COc1ccc(CNC(=O)COC(=O)c2cc(C)nc3ccccc23)cc1	inactive
CCOC(=O)Cn1c(=O)n(Cc2ccc(OC)cc2)c(=O)c2cccnc21	inactive
Cc1ccc(NC(=O)[C@@H](Cc2ccccc2)NC(=O)[C@H]2O[C@@H](n3ccc(=O)[nH]c3=O)[C@H](O)[C@@H]2O)cc1C	inactive
CNc1nc(N)c(C(=O)C(C)(C)C)s1	inactive
COCCn1c(=S)[nH]c2sc3c(c2c1=O)CCCC3	inactive
COc1ccc(OC)c(C2=Nn3c(nnc3-c3ccncc3)SC2)c1	inactive
CC(C)Cn1c(=O)n(C)c(=O)c2[nH]cnc21	inactive
O=C(NCC1CCCO1)C1CCC(N2C(=O)c3ccccc3C2=O)CC1 (configuration not stated)	inactive
CC(C)NC(=O)C1(C)CN(S(C)(=O)=O)CC(=O)N1CCCN1CCOCC1 (configuration not stated)	inactive
O=C(CC1SC2=NCCN2C1=O)Nc1ccc(Br)cc1 (configuration not stated)	inactive
O=C(NC1CCCC1)C(C1CC1)n1c(-c2ccccn2)nc2ccccc21 (configuration not stated)	inactive
COc1ccc(C(O)c2nccc3cc(OC)c(OC)cc23)cc1OC (configuration not stated)	inactive
O=C(NN=C1CCCC1)c1cc(-c2ccccc2)n[nH]1	inactive
COc1ccc(/C=N/NC(=O)c2cc(-c3ccc4c(c3)OCO4)n[nH]2)cc1OC	inactive
Cc1cccc(CN2C(=O)CSc3ccc(C(=O)NC4CC4)cc32)c1	inactive
CNc1nc(Sc2ccccc2)cc(C(F)(F)F)n1	inactive
CCOC(=O)c1cnc2ccc(Cl)cc2c1Nc1ccc(S(=O)(=O)Nc2ncccn2)cc1	inactive
CC(=O)c1cccc(Nc2ncnc3ccc(Br)cc23)c1	inactive
COc1ccc(Cl)cc1C(=O)Nc1cccc(-c2ccc3nncn3n2)c1	inactive
COc1ccc(/C(C)=N/Nc2ccc(C(=O)O)cc2)cc1OC	inactive
Cc1cc(C(=O)Nc2cccc(O)c2)c(C)o1	inactive
Cc1ccnc(NC(=O)Nc2ccc(Br)cc2Cl)c1	inactive
COc1ccc(CCN(C)C(=O)CCNS(=O)(=O)c2ccccc2C(F)(F)F)cc1OC	inactive
NNc1nc(-c2ccccc2)c2ccccc2n1	inactive

Compound	outcome
COc1nc(-c2ccccc2)c2cc(C)ccc2n1	inactive
NC(=O)c1cc2cc(Cl)ccc2o/c1=N/NC(=O)c1cccs1	inactive
COc1ccc(/C=C2/SC(=O)N(NS(=O)(=O)c3ccccc3)C2=S)cc1OC	inactive
CCc1nc2ccc(C(=O)N(C)CCCN(C)C)cn2c1N(C=O)CCC(C)C	inactive
CCCc1cc2c(OC)ccc(O)c2c(=O)n1C	inactive
CC(=O)Nc1ccc(Cl)c(-c2nc3ncccc3o2)c1	inactive
CCn1nc(C(=O)Nc2ccc3nc(C)sc3c2)c2ccccc2c1=O	inactive
CNc1cc(-c2ccc(OC)c(OC)c2)ncn1	inactive
CC(C)c1c(C(=O)N/N=C/c2cccc3ccccc23)nnn1-c1nonc1N	inactive
CC(C)Nc1nc(NC(C)(C)C)nc(Oc2ccc(=O)n(C)n2)n1	inactive
COc1cc2c(cc1OC)-c1cc(Nc3ccc(C)cc3)nc(=O)n1CC2	inactive
COc1ccc(OC)c(N(CC(=O)NN=C2CCN(C)CC2)S(=O)(=O)c2ccccc2)c1	inactive
CCCCC(=O)Nc1ccc(C(=O)NNC(=O)c2ccc(C)c(Br)c2)cc1	inactive
COc1ccc(/C=N/n2c(-c3n[nH]c4c3CCC4)n[nH]c2=S)cc1OC	inactive
NC(=O)c1ccsc1NC(=O)COC(=O)CNC(=O)c1ccc(Cl)cc1	inactive
COc1ccc(C(=O)NCC(=O)OCC(=O)Nc2sccc2C#N)cc1OC	inactive
Cc1cc2oc(=O)cc(CN3CCOCC3)c2c(C)c1Cl	inactive
c1ccc2c(NCC3CCCO3)nc(N3CCCCC3)nc2c1 (configuration not stated)	inactive
COc1cc(C2N(C)CCC3(OCCO3)C2(C)C)cc(OC)c1OC (configuration not stated)	inactive
CCOc1ccc2oc(C(=O)N(C)CCc3ccc(OC)c(OC)c3)c(C)c2c1	inactive
COc1ccc(-c2cc3nc4ccccc4n3c(N)c2C#N)cc1	inactive
O=C(NCCCNc1ccnc2cc(Cl)ccc12)c1ccccc1F	inactive
COc1cccc(NC(=O)CN(C)C(=O)Cn2[nH]c(=O)c3ccccc3c2=O)c1	inactive
COc1ccc(C(=O)Cc2cc3cccc(OC)c3oc2=O)cc1	inactive
CCn1c(=O)[nH]c(=O)c2c(N)c(C(=O)c3cc(F)ccc3F)sc21	inactive
